Experimental data from PubChem BioAssay (EPA / NIEHS).
The source made the active and inactive calls. The calls were made as follows: active = hit-call score of the fitted dose curve at least 0.9, where 1 is the maximum; inactive = score below 0.9.

Assay: APR_HepG2_NuclearSize_24hr: Apredica 24-hour HepG2 Assay for Nuclear Size (AID 2282907)
Conditions: high-content imaging, actives raise or lower the signal
Experimental: APR_HepG2_24hr is a cell-based, multiplexed-readout assay that uses HepG2, a human liver cell line, with measurements taken at 24 hours after chemical dosing in a 384-well plate.APR_HepG2_NuclearSize_24hr is one of 10 assay component(s) measured or calculated from the APR_HepG2_24hr assay. It is designed to make measurements of cell phenotype, a form of morphology reporter, as detected with fluorescence intensity signals by HCS Fluorescent Imaging technology.Data from the assay component APR_HepG2_NuclearSize_24hr was analyzed into 1 assay endpoint. This assay endpoint, APR_HepG2_NuclearSize_24hr, was analyzed with bidirectional fitting relative to DMSO as the negative control and baseline of activity. Using a type of morphology reporter, measures of all nuclear dna for gain or loss-of-signal activity can be used to understand the signaling at the nuclear-level. Furthermore, this assay endpoint can be referred to as a primary readout, because this assay has produced multiple assay endpoints where this one serves a signaling function. To generalize the intended target to other relatable targets, this assay endpoint is annotated to the cell morphology intended target family, where the subfamily is organelle conformation.
Cells were treated with dimethyl sulfoxide (DMSO) as a solvent control at a final concentration of 0.5% v/v or with compounds in DMSO with a resulting final DMSO concentration of 0.5% v/v. Compound treatment was done at concentrations of 0.39, 0.78, 1.56, 3.12, 6.24, 12.5, 25, 50, 100, and 200 uM in duplicate on each plate. Cells were treated with compounds for 1, 24, or 72 hr. Carbonyl […] m-chloro-phenylhydrazone (CCCP) and taxol were used as positive controls for mitochondrial function and cytoskeletal stability, respectively; DMSO served as the negative control for this experiment. Cells were fixed by the direct addition of 50 uL formaldehyde in Hank's Balanced Salt Solution (HBSS) to a final concentration of 3.7%. After incubation in the fixation medium for 30 min at room temperature (293-298 K), cells were rinsed twice with HBSS and treated with cell permeabilization buffer (16 uL of 0.5% Triton X-100) for 10 min at room temperature (293-298 K) before labeling. For mitochondrial membrane potential and mitochondrial measurements, pre-fixed cells were incubated with 50 uL of MitoTracker Red CMXRos (Invitrogen) at a concentration of 250 nM for 30 min before fixation. In the remaining cases, post-fixed cells were labeled by incubation with a multiplexed mixture of primary antibodies in HBSS for 60 min at room temperature (293-298 K) to detect immunoreactivity of c-Jun (1:500), phospho-histone H3 (1:100), phospho-histone H2A.x (1:200), p53 (1:400), alpha-tubulin (1:200) and Hoechst 33342 (2 ug/mL). Cells were labeled for multiplexed imaging on two separate plates: a) Hoechst 33342, MitoTracker Red, phospho-histone H3, and alpha-tubulin, and b) Hoechst 33342, phospho-histone H2A.x, and c-Jun. A final rinse with HBSS (50 uL) was performed before analysis. The primary and secondary antibodies for the proteins were phospho-histone H3 (rabbit anti-phospho-histone H3 and FITC-donkey anti-rabbit IgG), phospho-histone H2A.x (mouse anti-phospho-histone H2A.x and FITC-donkey anti-mouse IgG), c-Jun (rabbit anti-phospho-c-Jun and Cy3-donkey anti-rabbit IgG), p53 (sheep anti-p53 and Cy5-donkey anti-sheep IgG), alpha-tubulin (mouse anti-alpha-tubulin and Cy5-donkey anti-mouse IgG). These antibodies are available as the CellCiphr HepG2 assay kit (Millipore).Digital images of each well were captured using a Cellomics ArrayScan VTI (Thermo Scientific Cellomics) (0.8 NA objective, 0.63x optical coupler, and XF-93 filter set) at 20x magnification. The images were acquired using the autofocus feature of the ArrayScan instrument, which entails the following steps. First, the camera focuses on channel 1 (Hoechst 33342), where nuclei are identified. Second, a Z offset of 1 um is used for capturing mitochondria (MitoTracker Red). […]

SMILES | outcome | AC50
C1=Cc2cccc3cccc1c23 | inactive | 
Cc1ccc(N=C=O)cc1N=C=O | inactive | 
CC(O)CCO (stereo not given) | inactive | 
CCOc1cccc(C2(N3CCN(c4ccccc4)CC3)CCC(C)CC2)c1 (stereo not given) | inactive | 
Cc1cc(N=Nc2ccccc2C)ccc1N | inactive | 
[O-][Cl+]O | inactive | 
CC(C)(C)OOC(=O)c1ccccc1 |  | 38.6 µM (active)
O=Cc1ccco1 | inactive | 
Cn1cc(-c2ccccc2)c(=O)c(-c2cccc(C(F)(F)F)c2)c1 | inactive | 
Cc1ccc(N)c(N)c1 | inactive | 
C[N+](C)(C)CC1CO1 (stereo not given) | inactive | 
CCNS(=O)(=O)C(F)(F)C(F)(F)C(F)(F)C(F)(F)C(F)(F)C(F)(F)C(F)(F)C(F)(F)F | inactive | 
CCOC(=O)[C@]1(c2ccccc2)Oc2ccccc2[C@@H]1N | inactive | 
Nc1ccc(N=Nc2ccccc2)cc1 | inactive | 
Oc1ccc2ccc3cccc4ccc1c2c34 | inactive | 
O=C(O)C1C2CCC(O2)C1C(=O)O (stereo not given) | inactive | 
CC(C)(O)c1cnn2c(-c3ccc(F)c(-c4c(F)cccc4C#N)c3)cnc2n1 | inactive | 
CCCCC(CC)COC(=O)c1ccc(C(=O)OCC(CC)CCCC)c(C(=O)OCC(CC)CCCC)c1 (stereo not given) | inactive | 
C[C@]12C=CC3=C4CCC(=O)C=C4CC[C@H]3[C@@H]1CC[C@@H]2O | inactive | 
Nc1ccc(Cc2ccc(N)cc2)cc1 | inactive | 

SMILES | outcome | AC50
COC(=O)c1ccccc1N | inactive | 
c1ccc(NNc2ccccc2)cc1 | inactive | 
c1ccc(N=Nc2ccccc2)cc1 | inactive | 
Clc1ccccc1Cl | inactive | 
OCCCBr | inactive | 
CCCCCCCCCCCCCN1CC(C)OC(C)C1 (stereo not given) |  | 105 µM (active)
CS(=O)(=O)NC(=O)c1cc(Oc2ccc(C(F)(F)F)cc2Cl)ccc1[N+](=O)[O-] | inactive | 
ClC1=C(Cl)C2(Cl)C3C(Cl)C=CC3C1(Cl)C2(Cl)Cl (stereo not given) |  | 101 µM (active)
CCC12COCN1COC2 | inactive | 
[Cl-].[Cl-].[Hg+2] |  | 31.9 µM (active)
CO[C@@H]1[C@H](OC(=O)NC(=O)CCl)CC[C@]2(CO2)[C@H]1[C@@]1(C)O[C@@H]1CC=C(C)C | inactive | 
Cc1cccc(N)c1N | inactive | 
OCCCl | inactive | 
ClC1=C(Cl)[C@]2(Cl)[C@H]3[C@H]([C@@H]4C=C[C@H]3C4)[C@@]1(Cl)C2(Cl)Cl |  | 53.8 µM (active)
Clc1ccc(C(c2ccc(Cl)cc2)C(Cl)(Cl)Cl)cc1 |  | 56.5 µM (active)
CN(C)[C@@H]1C(=O)C(C(N)=O)=C(O)[C@@]2(O)C(=O)C3=C(O)c4c(O)cccc4[C@@](C)(O)[C@H]3C[C@@H]12 | inactive | 
c1ccc(C2CO2)cc1 (stereo not given) | inactive | 
O=C(Oc1ccc(Br)cc1)N1CCN2CCC1CC2 | inactive | 
O=[N+]([O-])c1ccc(Oc2ccc(Cl)cc2Cl)cc1 | inactive | 
O=P(OCCCl)(OCCCl)OCCCl | inactive | 
